# Cl transport mod: modulators of human KCC2 chloride dependent transport. Q9H2X9. KCC2 cells, thallium flux FluoZin-2 fluorescence. B-score of Tl+ flux slope (higher = more flux/activation; lower = inhibition) at 10 µM. 190,000 tested, 2.2% active. AID 1456;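 active = thallium flux slope and its plate-corrected score both differing from the plate sample mean at a set confidence after two filtering rounds, in either direction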;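 also: slope of fluorescence scaled to starting intensity during 10 to 20 s after thallium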
# Target sequence (Q9H2X9 whole entry, looked up): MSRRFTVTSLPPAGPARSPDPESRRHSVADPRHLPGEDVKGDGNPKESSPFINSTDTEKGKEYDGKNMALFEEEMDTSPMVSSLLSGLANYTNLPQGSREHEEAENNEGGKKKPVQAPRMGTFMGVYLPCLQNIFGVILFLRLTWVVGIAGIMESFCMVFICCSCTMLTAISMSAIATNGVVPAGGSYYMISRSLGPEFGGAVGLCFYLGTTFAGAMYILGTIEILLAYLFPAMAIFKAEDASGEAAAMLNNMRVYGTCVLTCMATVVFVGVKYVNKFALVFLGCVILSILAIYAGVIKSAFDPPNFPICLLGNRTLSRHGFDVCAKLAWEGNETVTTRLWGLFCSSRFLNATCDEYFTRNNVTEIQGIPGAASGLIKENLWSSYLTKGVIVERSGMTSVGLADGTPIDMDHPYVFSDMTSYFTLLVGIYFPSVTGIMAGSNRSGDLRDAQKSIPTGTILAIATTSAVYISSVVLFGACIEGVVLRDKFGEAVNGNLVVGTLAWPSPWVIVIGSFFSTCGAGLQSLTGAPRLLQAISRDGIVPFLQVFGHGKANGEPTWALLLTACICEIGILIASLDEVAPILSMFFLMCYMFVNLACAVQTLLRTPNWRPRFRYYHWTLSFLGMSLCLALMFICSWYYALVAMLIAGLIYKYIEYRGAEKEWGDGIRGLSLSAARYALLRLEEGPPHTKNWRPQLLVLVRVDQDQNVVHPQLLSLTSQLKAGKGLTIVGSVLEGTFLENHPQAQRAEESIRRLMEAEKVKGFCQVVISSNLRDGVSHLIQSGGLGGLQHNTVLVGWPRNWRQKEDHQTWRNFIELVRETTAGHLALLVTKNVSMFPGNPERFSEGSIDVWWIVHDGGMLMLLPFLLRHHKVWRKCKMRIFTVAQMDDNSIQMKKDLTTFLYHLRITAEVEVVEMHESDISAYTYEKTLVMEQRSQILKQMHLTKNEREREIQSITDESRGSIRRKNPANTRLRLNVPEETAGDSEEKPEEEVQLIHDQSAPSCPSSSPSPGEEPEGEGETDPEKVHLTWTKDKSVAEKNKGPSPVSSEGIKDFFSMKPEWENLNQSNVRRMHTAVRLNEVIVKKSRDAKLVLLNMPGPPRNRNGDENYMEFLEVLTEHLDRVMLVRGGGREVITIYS
# WT yeast gro inh: growth inhibition of WT yeast, mitochondrial fusion screen; 190,000 tested, 2.1% active; inhibition, % at 10 µM; mitochondrial fusion phenotypic screen, WT strain; in the data active = inhibition above about 58%; tested in S. cerevisiae
# Insulin prom up: MIN6 insulin promoter up-regulation. MIN6 insulin promoter-GFP reporter, high-content imaging; hits give high values. z-score at 5 µM. 190,000 tested, 0.3% active. AID 1625;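 active = z-score above 3 at 5 µM with at least 500 cells counted in the well; inconclusive = wells under 500 cells, flagged as cytotoxic or low count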
# Lmaj promast: Leishmania major promastigote growth inhibition. Leishmania major promastigotes, resazurin fluorescence viability. inhibition, % at 10 µM. 200,000 tested, 9% active. AID 1063; in the data active = inhibition above about 50%;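 also: promastigotes grown with compound for 44 hours at 28 °C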
# ROMK primary: modulators of human ROMK potassium channel; Tet-inducible ROMK, thallium flux fluorescence; actives lie on both sides; B-score at 10 µM; 130,000 tested, 2% active;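 active = signal ratio slope over the read window, or its plate-corrected B-score, at least 3 SD from the plate mean, either direction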;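 also: B-score of the F/F0 ratio slope over 7 to 12 s after thallium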
# Insulin prom inh: TRM-6 insulin promoter activity inhibition. TRM-6 cells (human fetal islet line), insulin promoter-eGFP reporter, imaging; reporter expression induced with tamoxifen. inhibition, % at 2 µM. 130,000 tested, 0.9% active. AID 1273;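 active = inhibition above the mean plus 3 SD, with well images judged a real hit on visual review, cut at about 60% in these data, passing the limit was not always enough; inconclusive = inhibition over the cutoff but images rejected on review; inactive = inhibition not above the cutoff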
# ROMK hit retest: confirmation of human ROMK potassium channel modulators; shares compounds with ROMK primary; ROMK thallium flux, fluorescence ratio; hits give low values; normalized thallium flux (F/F0 slope) at 10 µM; 3,000 tested, 54% active; AID 1917;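 active = Flux at 10 µM at least 3 SD below or above vehicle control mean in one or both replicates; inconclusive = no clear call, values can overlap the other calls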
# A number is an active result; - = inactive; ? = inconclusive; . = no result given. In the library only some 12% were active in any assay of this set; here they are far more common.
SMILES,Cl transport mod,WT yeast gro inh,Insulin prom up,Lmaj promast,ROMK primary,Insulin prom inh,ROMK hit retest
COc1ccccc1CN=Cc1[nH]c2ccc(Br)c(Cl)c2c1O,-,67.5,.,-,-3.59,.,0.0443
COc1ccccc1NC(=O)COC(=O)/C=C/c1ccc2c(c1)OCO2,-,-,.,-,-,.,.
CCOC(=O)CCCNC(=O)COC(=O)CCC(=O)c1ccc(F)cc1,-,-,-,-,.,-,.
Cc1nc2ccccc2nc1OCC(=O)Nc1ccccc1,-,-,.,-,-,-,.
Cc1nn(C)cc1S(=O)(=O)N1CCN(Cc2cccc(Cl)c2)CC1,-,-,-,-,-,.,.
CC(C)c1ccc(CNc2ccc([N+](=O)[O-])cn2)cc1,-,-,-,-,-,-,.
Cn1c(=O)c2cc3ccccc3nc2n(C)c1=O,-,.,-,.,-5.1,.,?
CC(=O)O[C@]1(C(C)=O)CC[C@H]2[C@@H]3C=C(Cl)C4=CC(=O)CC[C@]4(C)[C@H]3CC[C@@]21C,-,-,.,68,.,-,-
N#C/C(=C/c1ccncc1)c1nc2ccccc2c(=O)[nH]1,-,.,-,.,-6.62,.,0.042
CCN1/C(=C/c2ccc3cc(C)cc(C)c3[n+]2CC)Sc2cc(C)ccc21,-,95,?,100,-5.2,-,0.045
CCCC1=NN(c2ccc([N+](=O)[O-])cc2)C(=O)/C1=C/N(C)C,-,-,-,-,.,-,.
CCOC(=O)C1NN=C(C(=O)c2ccccc2)C1c1ccc(OC)cc1 (stereo not given),-,-,.,-,-,-,.
COC(=O)C(CC(C)C)NC(=O)c1cc(OC)c(OC)c(OC)c1 (stereo not given),-,-,-,-,-,.,.
CCC(NC(=O)C1CCC1)c1ccc(C)cc1 (stereo not given),-,-,-,-,.,-,.
C/C(=N\N1CCN(C2c3ccccc3-c3ccccc32)CC1)c1ccncc1,-,-,-,-,.,-,.
CN1/C(=C/C=C(C#N)C#N)C=Cc2ccccc21,-,.,.,.,.,.,0.047
O=C(NCC1CCCO1)C(c1ccc(F)cc1)N(CC1CCCO1)C(=O)c1ccc(-c2ccccc2)[nH]1 (stereo not given),-,-,-,-,-3.2,.,0.059
COc1ccc(CCNC(=O)CN2CCC(C(N)=O)CC2)cc1,.,-,-,-,.,-,-
O=C(C1CCCN(S(=O)(=O)c2cccc3cccnc23)C1)N1CCN(c2ccc(F)cc2)CC1 (stereo not given),.,-,-,-,.,.,-
Cc1ccc(Cn2c(=N)n(CC(=O)c3ccccc3)c3ccccc32)cc1,-,-,-,100,-5.2,.,0.052
CC(C(Sc1ccccc1N)c1ccccc1)[N+](=O)[O-] (stereo not given),-,.,-,.,-5.1,.,0.042
COc1ccc(NC(=S)Nc2cc(C)[nH]n2)cc1Cl,-,.,-,.,.,.,.
O=C(O)CCC(=O)N1CCN(c2ccccn2)CC1,-,-,-,-,.,-,.
COc1ccc(N=C2O/C(=C/c3sc(=S)n(CC4CCCO4)c3O)N=C2C#N)cc1 (stereo not given),-,.,-,.,.,.,0.055
CC1(C(=O)NCc2ccc(Cl)c(Cl)c2)Oc2ccccc2NC1=O (stereo not given),-,-,-,-,-,-,.
SMILES,Cl transport mod,WT yeast gro inh,Insulin prom up,Lmaj promast,ROMK primary,Insulin prom inh,ROMK hit retest
CCOC(=O)COn1c(=O)c(-c2cccs2)[n+]([O-])c2ccccc21,-,-,-,-,-4.2,-,0.059
CCOc1ccccc1CNS(=O)(=O)c1ccc2[nH]c(=O)sc2c1,-,-,.,-,-3.5,.,-
CCOC(=O)c1cc(NC(=O)C2CCCO2)cc(C(=O)OCC)c1 (stereo not given),-,-,.,-,-,-,.
O=C(NCCc1ccccc1)C(=O)NN=C1CCCC1,-,-,-,-,2.78,-,-
COC(=O)Cc1c(C)c2ccc(OCC(=O)N(C)C)cc2oc1=O,-,-,-,-,1.4,-,-
Cc1ccc(CSC(Nc2ccc(F)cc2)=C(C#N)C#N)cc1,-,-,-,58,-,-,-
Cc1ccccc1N/C(SCc1cccc(Br)c1)=C(/C#N)C(N)=O,-,-,-,-,.,.,.
CCNc1ccc(S(=O)(=O)N(C)C)cc1NCC(=O)Nc1ccc(Br)cc1F,-,-,-,72,-3.2,-,0.062
Cc1cccc(OCCCN2CCCCCC2)c1,-,-,-,97.5,3.19,-,-
COc1cc2nc(C3CCC3)n(NC(=O)c3ccco3)c(=O)c2cc1OC,-,-,-,-,-,-,.
